# Measured values reported in PubChem BioAssay (NCATS).
# Inconclusive results are not listed. Entries that show only a call come without a potency. Unmarked numbers belong to inactive results. Calls of active or inactive are those of the source. Unless noted, calls follow the shape of the full dose curve.
# What was measured:
# [1] = target: Androgen receptor (Homo sapiens) (UniProt P10275); test: qHTS assay for small molecule antagonists of androgen receptor signaling (AID 588516; active = well fitted curve in the direction sought with a large enough effect in the signal ratio, with a control signal flat, not every such curve was filed as active; the % refers to the signal ratio)
# Procedure, shortened: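 Cells were plated and incubated 5 h, compounds added in titration, then R1881 (10 nM final) as agonist. After 16 h at 37 C, CCF4 substrate was loaded for 2 h at room temperature and fluorescence measured.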
# [2] = target: Peroxisome proliferator-activated receptor gamma (Homo sapiens) (UniProt P37231); test: qHTS assay for small molecule antagonists of peroxisome proliferator-activated receptor gamma signaling (AID 588537; active = well fitted inhibition curve with a large enough effect in the signal ratio, with a control signal flat, not every such curve was filed as active; the % refers to the signal ratio;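 also: reporter cells co-stimulated with 50 nM rosiglitazone agonist during compound treatment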)
# Procedure, shortened: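 Fluorescence at 460 and 530 nm (405 nm excitation) reported beta-lactamase cleavage of CCF4 after 2 h room-temperature loading. HEK293 reporter cells in 1% charcoal/dextran-treated FBS had received compound and rosiglitazone for 16 h.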
# [3] = target: Vitamin D3 receptor (Homo sapiens) (UniProt P11473); test: qHTS assay for small molecule antagonists of vitamin D receptor signaling (AID 588541);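 also: receptor activated by calcitriol during compound treatment; series mostly up to about 77 µM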
# Procedure, shortened: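 VDR-UAS-bla HEK293T cells in 2% charcoal-stripped FBS were stimulated with 1-alpha,25-dihydroxyvitamin D3 (3 nM final) plus compound for 16 h at 37 C. The beta-lactamase CCF4 readout was normalized to 50 nM agonist and DMSO, and Hill fits gave IC50.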
# [4] = target: Vitamin D3 receptor (Homo sapiens) (UniProt P11473); test: qHTS assay for small molecule agonists of vitamin D receptor signaling (AID 588543)
# Procedure, shortened: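 Reporter cells (HEK293T, VDR-UAS-bla) were seeded in medium with 2% charcoal-stripped serum and incubated 5 h, then compounds in concentration series were added for 16 h at 37 °C. Stimulation was scaled between DMSO basal and 50 nM 1α,25-dihydroxyvitamin D3.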
# [5] = target: Thyroid hormone receptor beta (Homo sapiens) (UniProt P10828); test: qHTS assay for small molecule antagonists of thyroid hormone receptor beta signaling (AID 588547; active = well fitted inhibition curve with a large enough effect in the signal ratio, with a control signal flat, not every such curve was filed as active; the % refers to the signal ratio;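 also: cells stimulated with 0.4 nM T3 agonist during compound exposure; series mostly up to about 77 µM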); settings: TR-UAS-bla HEK293, beta-lactamase ratio, antagonist mode, 18 h
# Procedure, shortened: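 TR-UAS-bla GripTite HEK293 cells in 2% charcoal/dextran FBS medium; compounds 0.59 nM to 92 uM with T3 at 0.4nM final, 18 h at 37 C. Beta-lactamase read by CCF4 fluorescence (460/530 nm); Hill fits gave IC50 and efficacy.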
# [6] = qHTS assay for small molecule agonists of the antioxidant response element (ARE) signaling pathway (AID 651741; active = well fitted activation curve with a large enough effect in the signal ratio; the % refers to the signal ratio; also: potency is read from the fitted curve at half-maximal effect)
# Procedure, shortened: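 Stably integrated ARE-beta-lactamase reporter HepG2 cells; 16 h compound incubation, 37 C; LiveBLAzer FRET substrate 2 h at room temperature; fluorescence intensity.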
# [7] = target: Androgen receptor (Homo sapiens) (UniProt P10275); test: qHTS assay for small molecule agonists of androgen receptor signaling (AID 588515; active = well fitted curve in the direction sought with a large enough effect in the signal ratio, with a control signal flat; the % refers to the signal ratio); settings: AR-UAS-bla HEK293, beta-lactamase ratio, agonist 16 h; activation: stronger effect = higher value
# Procedure, shortened: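 Stimulation of an AR-responsive β-lactamase reporter in GripTite HEK293 cells was measured after 16 h compound exposure at 37 °C, via CCF4 fluorescence after 2 h RT. EC50 from Hill fits, normalized to R1881 at 30 nM.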
# [8] = qHTS assay for small molecule activators of the p53 signaling pathway (AID 651743; active = well fitted activation curve with a large enough effect in the signal ratio, not every such curve was filed as active; the % refers to the signal ratio; also: series mostly up to about 92 µM); settings: HCT-116 p53RE-bla, beta-lactamase FRET ratio, 16 h; activation: stronger effect = higher value
# Procedure, shortened: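 Following 16 hours of compound exposure at 37 C, HCT-116 cells bearing the p53RE-bla reporter were loaded with LiveBLAzer B/G FRET substrate for 2 hours at room temperature and fluorescence intensity was recorded.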
# [9] = target: Bile acid receptor (Homo sapiens) (UniProt Q96RI1); test: qHTS assay for small molecule antagonists of farnesoid X receptor signaling (AID 588526)
# Procedure, shortened: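 Antagonist mode: titrated compounds tested against chenodeoxycholic acid stimulation (normalized to 50 uM CDCA and DMSO) in GeneBLAzer HEK293T cells for 16 h. Beta-lactamase read by CCF4 fluorescence; IC50 from Hill fits.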
# [10] = target: Glucocorticoid receptor (Homo sapiens) (UniProt P04150); test: qHTS assay for small molecule agonists of glucocorticoid receptor signaling (AID 588532; active = well fitted curve in the direction sought with a large enough effect in the signal ratio, with a control signal flat; the % refers to the signal ratio); settings: HeLa MMTV-bla, beta-lactamase ratio, agonist, 18 h; stronger effect = higher value; percent of dexamethasone control, DMSO zero
# Procedure, shortened: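 MMTV-bla HeLa beta-lactamase reporter cells in 1% charcoal/dextran FBS medium, compounds up to 92 uM for 18 h at 37 C, CCF4 readout; normalized to 0.1 uM dexamethasone (100%), EC50 and efficacy from Hill fits.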
# Glucocorticoid receptor (Homo sapiens), sequence (P04150 whole entry, looked up): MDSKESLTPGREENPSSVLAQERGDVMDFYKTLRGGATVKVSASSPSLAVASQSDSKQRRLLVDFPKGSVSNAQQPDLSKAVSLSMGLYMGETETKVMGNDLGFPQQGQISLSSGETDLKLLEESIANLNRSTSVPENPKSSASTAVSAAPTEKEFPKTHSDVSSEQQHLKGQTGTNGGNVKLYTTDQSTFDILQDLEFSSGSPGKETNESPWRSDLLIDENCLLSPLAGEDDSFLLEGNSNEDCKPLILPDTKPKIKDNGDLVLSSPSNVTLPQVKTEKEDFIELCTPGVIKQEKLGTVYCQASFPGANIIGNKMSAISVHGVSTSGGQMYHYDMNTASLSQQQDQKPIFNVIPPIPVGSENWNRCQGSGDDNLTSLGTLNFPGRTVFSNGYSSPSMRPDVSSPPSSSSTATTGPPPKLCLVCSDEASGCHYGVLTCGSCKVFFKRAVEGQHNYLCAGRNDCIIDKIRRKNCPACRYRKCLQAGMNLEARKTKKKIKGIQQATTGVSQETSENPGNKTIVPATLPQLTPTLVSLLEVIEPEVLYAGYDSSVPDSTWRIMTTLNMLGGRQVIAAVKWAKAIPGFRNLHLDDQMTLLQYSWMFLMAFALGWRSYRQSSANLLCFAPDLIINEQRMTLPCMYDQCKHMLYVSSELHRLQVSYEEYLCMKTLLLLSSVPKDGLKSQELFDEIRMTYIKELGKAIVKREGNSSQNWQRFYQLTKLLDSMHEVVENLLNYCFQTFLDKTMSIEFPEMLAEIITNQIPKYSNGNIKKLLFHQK
# Androgen receptor (Homo sapiens), sequence (P10275 whole entry, looked up): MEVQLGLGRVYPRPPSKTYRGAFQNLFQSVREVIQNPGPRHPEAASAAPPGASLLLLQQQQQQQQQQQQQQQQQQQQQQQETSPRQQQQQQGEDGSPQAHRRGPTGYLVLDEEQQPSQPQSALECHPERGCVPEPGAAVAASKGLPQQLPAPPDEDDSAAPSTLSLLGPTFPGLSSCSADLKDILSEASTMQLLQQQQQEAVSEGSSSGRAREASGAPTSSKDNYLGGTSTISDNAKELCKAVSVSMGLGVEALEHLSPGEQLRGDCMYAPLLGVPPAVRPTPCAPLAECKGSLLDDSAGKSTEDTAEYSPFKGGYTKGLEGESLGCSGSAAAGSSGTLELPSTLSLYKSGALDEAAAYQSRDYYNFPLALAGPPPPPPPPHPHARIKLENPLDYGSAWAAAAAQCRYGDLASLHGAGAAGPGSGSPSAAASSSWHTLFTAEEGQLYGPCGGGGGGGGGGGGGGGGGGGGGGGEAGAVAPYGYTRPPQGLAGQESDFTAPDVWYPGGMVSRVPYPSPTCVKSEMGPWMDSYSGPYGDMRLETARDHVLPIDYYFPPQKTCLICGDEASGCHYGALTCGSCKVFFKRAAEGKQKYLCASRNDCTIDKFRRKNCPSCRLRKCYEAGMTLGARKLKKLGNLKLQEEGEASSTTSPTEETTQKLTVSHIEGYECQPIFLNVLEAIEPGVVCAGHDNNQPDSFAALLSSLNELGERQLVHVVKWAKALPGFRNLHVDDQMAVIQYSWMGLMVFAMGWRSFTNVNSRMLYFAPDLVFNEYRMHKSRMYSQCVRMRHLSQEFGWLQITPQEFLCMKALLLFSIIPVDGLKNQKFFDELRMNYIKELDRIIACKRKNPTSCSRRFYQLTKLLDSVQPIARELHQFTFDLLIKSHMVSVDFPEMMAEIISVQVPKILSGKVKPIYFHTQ
# Peroxisome proliferator-activated receptor gamma (Homo sapiens), sequence (P37231 whole entry, looked up): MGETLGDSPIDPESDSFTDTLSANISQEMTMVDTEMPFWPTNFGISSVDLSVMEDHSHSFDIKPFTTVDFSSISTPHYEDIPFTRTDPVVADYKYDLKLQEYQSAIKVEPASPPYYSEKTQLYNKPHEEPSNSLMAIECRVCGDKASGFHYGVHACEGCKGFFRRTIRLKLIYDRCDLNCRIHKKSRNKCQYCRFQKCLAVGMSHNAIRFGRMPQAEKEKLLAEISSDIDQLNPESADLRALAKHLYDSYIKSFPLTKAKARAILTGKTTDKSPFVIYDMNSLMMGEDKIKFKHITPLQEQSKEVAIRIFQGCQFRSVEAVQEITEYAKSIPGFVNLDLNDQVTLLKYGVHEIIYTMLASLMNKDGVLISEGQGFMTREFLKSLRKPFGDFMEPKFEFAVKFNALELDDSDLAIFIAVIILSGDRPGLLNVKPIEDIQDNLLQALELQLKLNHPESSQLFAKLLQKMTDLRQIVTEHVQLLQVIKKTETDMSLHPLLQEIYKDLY
# Thyroid hormone receptor beta (Homo sapiens), sequence (P10828 whole entry, looked up): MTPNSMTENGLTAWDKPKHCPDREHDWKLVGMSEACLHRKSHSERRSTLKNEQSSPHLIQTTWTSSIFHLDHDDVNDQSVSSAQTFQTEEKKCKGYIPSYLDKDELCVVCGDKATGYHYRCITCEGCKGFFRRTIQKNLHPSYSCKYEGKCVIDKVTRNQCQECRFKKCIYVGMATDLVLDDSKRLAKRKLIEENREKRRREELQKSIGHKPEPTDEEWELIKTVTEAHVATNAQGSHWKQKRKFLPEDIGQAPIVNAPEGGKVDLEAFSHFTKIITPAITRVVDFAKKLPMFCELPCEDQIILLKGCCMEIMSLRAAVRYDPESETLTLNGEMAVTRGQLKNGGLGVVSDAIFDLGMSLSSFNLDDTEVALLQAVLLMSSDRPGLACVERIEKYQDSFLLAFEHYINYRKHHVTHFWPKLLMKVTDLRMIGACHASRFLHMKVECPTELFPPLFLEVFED
# Vitamin D3 receptor (Homo sapiens), sequence (P11473 whole entry, looked up): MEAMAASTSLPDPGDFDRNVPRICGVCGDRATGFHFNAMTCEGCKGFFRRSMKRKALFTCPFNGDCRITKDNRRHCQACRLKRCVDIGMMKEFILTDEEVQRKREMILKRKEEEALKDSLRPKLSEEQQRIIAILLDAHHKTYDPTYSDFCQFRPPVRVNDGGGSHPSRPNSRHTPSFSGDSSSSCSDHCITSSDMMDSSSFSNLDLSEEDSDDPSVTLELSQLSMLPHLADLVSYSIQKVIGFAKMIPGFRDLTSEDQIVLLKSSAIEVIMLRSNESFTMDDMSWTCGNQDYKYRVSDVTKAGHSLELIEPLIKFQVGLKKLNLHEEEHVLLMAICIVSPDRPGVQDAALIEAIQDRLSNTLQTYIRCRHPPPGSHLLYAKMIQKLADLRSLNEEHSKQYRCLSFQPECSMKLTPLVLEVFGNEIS
# Bile acid receptor (Homo sapiens), sequence (Q96RI1 whole entry, looked up): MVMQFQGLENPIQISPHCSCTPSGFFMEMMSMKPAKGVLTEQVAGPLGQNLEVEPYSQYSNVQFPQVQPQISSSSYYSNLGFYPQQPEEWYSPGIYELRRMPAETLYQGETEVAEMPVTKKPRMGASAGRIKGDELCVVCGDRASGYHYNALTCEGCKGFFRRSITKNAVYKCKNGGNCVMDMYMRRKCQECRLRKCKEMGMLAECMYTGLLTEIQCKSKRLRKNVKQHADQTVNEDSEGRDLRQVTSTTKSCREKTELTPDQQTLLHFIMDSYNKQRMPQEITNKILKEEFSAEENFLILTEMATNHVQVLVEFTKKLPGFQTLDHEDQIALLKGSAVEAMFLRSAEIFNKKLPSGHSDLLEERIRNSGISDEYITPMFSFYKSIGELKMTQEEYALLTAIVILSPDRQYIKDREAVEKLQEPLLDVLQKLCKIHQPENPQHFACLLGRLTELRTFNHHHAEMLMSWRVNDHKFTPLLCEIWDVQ
Compound,outcome [1],Potency [2],Potency [3],outcome [4],activity change % (negative = inhibition) [5],Potency [6],activation [7],activation [8],Potency [9],activation [10]
NCCCCCCCCCCCC(=O)O,inactive,inactive,inactive,inactive,11.2%,inactive,–,–,–,–
O=c1[nH]c(=O)c2[nH]cnc2[nH]1,–,inactive,inactive,inactive,11.6%,–,2.45%,4.14%,–,–
CC(C)c1cccc(C(C)C)c1,–,–,inactive,inactive,-5.42%,inactive,–,–,inactive,-12.5%
CCCCC(CC)C(=O)OCCOCCOCCOC(=O)C(CC)CCCC (configuration not stated),–,inactive,–,inactive,12.7%,inactive,6.77%,0.679%,–,-10%
CCCCCCCCCCCCCc1ccccc1,–,inactive,inactive,inactive,11.3%,inactive,–,1.08%,inactive,-7.21%
CCOC(=O)C1=NN(c2ccc(Cl)cc2Cl)C(C)(C(=O)OCC)C1 (configuration not stated),–,–,inactive,inactive,–,inactive,-14.3%,-4.17%,–,-2.41%
N[C@@H]1[C@@H](O)[C@H](O)[C@@H](CO)O[C@H]1O,–,inactive,inactive,–,–,–,9.13%,-3.01%,–,–
C=CC(=O)OCC[N+](C)(C)C,–,inactive,inactive,inactive,-9.01%,–,–,2.09%,inactive,–
NNS(=O)(=O)c1ccc(Oc2ccc(S(=O)(=O)NN)cc2)cc1,–,–,inactive,inactive,-2.89%,–,–,-0.745%,inactive,–
CCCCN(CCCC)CCCC,–,–,inactive,–,-2.52%,inactive,–,-3.01%,inactive,8.81%
O=C(O)C(c1ccc(Cl)cc1)c1ccc(Cl)cc1,–,–,inactive,inactive,-8.17%,–,–,–,inactive,–
O=C(O)CCCCCCCCCCC(=O)O,–,–,inactive,inactive,17.5%,inactive,–,–,inactive,-1.99%
Cl[Si](Cl)(c1ccccc1)c1ccccc1,–,inactive,–,inactive,–,54.5 µM (active),–,-1.29%,inactive,0.877%
CCCCNS(=O)(=O)c1ccccc1,–,inactive,inactive,inactive,-5.57%,–,–,0.183%,inactive,–
